Assay outcomes deposited in PubChem BioAssay by several laboratories.
This is a sample that favours compounds with a hit; in the whole collection about 32% have one here.
CYP2C19 activ – cytochrome P450 2C19 (human) activation; recombinant CYP2C19, luciferin-H EGE luminescence; hits give high values; 0 = fully inhibited enzyme, 1 = untreated enzyme; activation factor at 5 µM; 96,000 tested, under 10 active; AID 1025;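 active means activation factor of at least 2 at 5 µM in the primary screen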;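 further: 0 = wells with 2.5 mM tranylcypromine and 1 = vehicle-only wells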
Target sequence (P33261 whole entry, looked up): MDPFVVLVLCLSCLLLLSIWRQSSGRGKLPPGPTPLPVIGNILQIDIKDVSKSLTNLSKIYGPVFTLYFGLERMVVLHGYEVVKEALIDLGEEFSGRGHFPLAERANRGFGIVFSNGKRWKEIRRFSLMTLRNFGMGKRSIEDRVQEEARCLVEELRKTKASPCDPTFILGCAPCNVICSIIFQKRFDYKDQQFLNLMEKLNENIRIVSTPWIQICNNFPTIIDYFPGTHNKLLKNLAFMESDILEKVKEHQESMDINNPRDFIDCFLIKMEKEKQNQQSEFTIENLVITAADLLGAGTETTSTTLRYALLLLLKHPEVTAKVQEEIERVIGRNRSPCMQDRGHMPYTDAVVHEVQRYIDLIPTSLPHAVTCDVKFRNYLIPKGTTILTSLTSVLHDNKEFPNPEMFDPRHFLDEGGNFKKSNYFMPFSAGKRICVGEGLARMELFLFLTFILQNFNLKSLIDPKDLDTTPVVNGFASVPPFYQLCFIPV
PostGolgi yeast – growth inhibition of a yeast mutant, post-Golgi transport screen. AID 739. post-Golgi transport phenotypic cell assay. hit rate 0.9% among 98,000. inhibition, % at 10 µM;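 further: yeast cells grown in 1536-well plates; yeast grown about 18 h at 30C before absorbance read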
CYP2C19 inhib – human CYP2C19 inhibition; P33261; CYP2C19 Supersomes, luciferin-H EGE luminescence, 30 min; inhibition, % at 5 µM; hit rate 21% among 96,000;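 active means CYP2C19 inhibition above a set limit at 5 µM in the primary screen, cut at about 50% in these data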;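 further: plate controls were negative control wells for no effect and 2.5 mM tranylcypromine positive control for full effect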
PostGolgi ctrl – growth of the yeast control strain, post-Golgi counter-screen | efflux-deficient yeast background strain, growth absorbance A615, 16 h | hit rate 5% among 98,000 | inhibition, % at 10 µM
CYP2C9 act – increases human cytochrome P450 2C9 activity | recombinant CYP2C9, luciferin-H conversion, luminescence; hits give high values; factor 1 = untreated enzyme, 0 = blocked | activation factor at 5 µM | hit rate 1.4% among 96,000 | AID 1024 | P11712;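 active means activation factor of 2 or more for CYP2C9 at a 5 µM dose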;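 further: 0 = sulfaphenazole-blocked wells and 1 = vehicle-only wells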
CYP2C9 inh – blocks human cytochrome P450 2C9; P11712; CYP2C9 Supersomes, luciferin-H conversion, luminescence; inhibition, % at 5 µM; hit rate 20% among 96,000; AID 777;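 active means blocking of liver enzyme CYP2C9 beyond about 50% at 5 µM, limit read from the data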
Starred values were filed as active, the others as inactive; nt = no result given. Unless noted, no stated cut-off is given here; in the data, active means inhibition above about 30%; inactive means the rest.

SMILES	CYP2C19 activ	PostGolgi yeast	CYP2C19 inhib	PostGolgi ctrl	CYP2C9 act	CYP2C9 inh
Oc1ccccc1-c1cc(-c2cccc(F)c2)n[nH]1	0.7	-11.5	25.2	20.5	0.6	39.3
N#CCCSc1nc(N2CCOCC2)c2c(c1C#N)CCCC2	0.1	8.6	91.1*	16.5	0	97.0*
O=C(Nc1cccc2nsnc12)c1ccc(-c2cccc(Cl)c2)o1	0.9	-2.6	14.1	-3.0	0.9	6.7
Cn1c(=O)oc2cc(S(=O)(=O)N3CCCC(C(=O)Nc4ccc5c(c4)OCCO5)C3)ccc21 (stereo not drawn)	0.7	17.7	27.2	31.0*	0.9	9.0
COc1cc2c(cc1OC)-c1nnc(C)n1C(C)(C)C2	1.3	-5.1	-26.0	-0.6	1.3	-25.5
Cc1ccc(S(=O)(=O)N2CCN(S(=O)(=O)N3CCCCC3)CC2)c(C)c1	0.8	-3.2	17.1	2.1	1.1	-10.7
Cc1ccc(N/C=C/C(=O)c2ccc(C)cc2)cc1	0.7	12.9	29.5	21.6	0.8	19.2
O=C1CC(SCc2nc3ccccc3[nH]2)C(=O)N1c1ccc(F)c(Cl)c1 (stereo not drawn)	0.5	-1.9	52.4*	2.7	0.7	31.6
CCc1cccc2c(=O)c(C(=O)N3CCCCCC3)c[nH]c12	1	-0.5	1.9	-2.8	0.9	5.3
Cc1ccc(N2C(N)=C(C#N)C3(C(=O)N(C)c4ccccc43)C3=C2CC(C)(C)CC3=O)cc1Cl (stereo not drawn)	0.9	-5.6	12.5	-2.0	0.5	54.4*
COc1ccc(N2Cc3ccccc3C2)cc1Cl	0.9	1.3	12.5	5.7	0.4	58.3*
Cn1c(=O)oc2cc(S(=O)(=O)NCCC(=O)N3CCc4ccccc43)ccc21	1.1	22.1	-10.4	0.1	1.4	-36.6
Cc1ccc2[nH]c(=O)c(C(c3nnnn3CC3CCCO3)N3CCCc4ccccc43)cc2c1 (stereo not drawn)	0.6	4.4	40.0	-10.9	0.4	59.8*
Cc1nc(N2CCN(c3ccccc3)CC2)c2c3c(sc2n1)CCC3	0.1	nt	94.9*	nt	0.1	94.2*
COc1ccc(S(=O)(=O)N2CCCCCC2)cc1C(=O)OCc1c(C)noc1C	0.5	16.2	50.1*	14.8	0.1	86.3*
Cc1ccc(S(=O)(=O)NCCSc2nnc(N)s2)cc1	0	13.7	95.5*	-0.2	2*	-99.4
Cc1cccc(N2C(=O)CC(Sc3nc(C)cc(C)n3)C2=O)c1 (stereo not drawn)	0.6	-2.7	39.8	-5.0	0.8	15.1
CCOC(=O)C1CCN(C(=O)C2CCN(S(=O)(=O)c3cccc4cccnc34)CC2)CC1	0.9	4.0	6.5	31.6*	2.3*	-129.4
Cn1c(CNC2CCCCC2)c(C#N)c2ccccc21	0.4	-7.3	55.1*	10.9	0.7	29.5
O=C(NCC(c1cccnc1)N1CCN(c2ccccc2F)CC1)C1CCCCC1 (stereo not drawn)	0.2	-1.9	78.9*	3.8	0.5	49.2
Nc1nnc(SCCOc2ccccc2)s1	0.1	1.7	87.2*	3.3	0.4	62.8*
O=C(COC(=O)CCOc1ccccc1)NCc1ccco1	0.9	2.8	8.6	-3.2	0.6	37.7
O=C(NCCOc1nc(N2CCCCC2)nc(N2CCOCC2)n1)Nc1ccccc1	0.6	-6.8	37.8	-6.6	0.3	69.0*
Cc1cc(C)c(C)c(S(=O)(=O)NCc2ccco2)c1C	0.7	-4.4	27.5	34.1*	1.9	-94.3
CCC(C)(C)n1nnnc1C(c1cc2cc(C)ccc2[nH]c1=O)N1CCCc2ccccc21 (stereo not drawn)	0.7	0.8	33.3	-1.4	0.4	64.1*
SMILES	CYP2C19 activ	PostGolgi yeast	CYP2C19 inhib	PostGolgi ctrl	CYP2C9 act	CYP2C9 inh
COc1ccc(Nc2nc(N)nc(C(F)(F)F)n2)c(OC)c1	0.6	-0.7	44.4	8.4	0.7	28.6
COc1cc2c3nnc(-c4ccc(F)cc4)c-3cn(Cc3ccccc3)c2cc1OC	1	2.0	3.0	13.0	0.7	29.1
CCN(CC)C(=O)CSc1nnc(-c2cccs2)n1Cc1ccco1	1	-5.4	-0.8	-2.5	0.9	9.6
Cc1cc2c(c(=O)o1)C(C(C)C)C(C#N)=C(N)O2 (stereo not drawn)	0.4	0.6	56.6*	8.6	1	0.0
Clc1ccc(-c2cc(CSc3ccccc3)on2)cc1	0.6	20.2	36.8	10.2	0.8	23.0
Cc1cccc(OCCn2c(S(=O)(=O)O)nc3ccccc32)c1	0.9	2.1	10.7	24.9	0.7	35.0
CC(=O)c1c(C)[nH]c2ccccc2c1=O	1.1	-0.3	-14.9	22.7	1.4	-40.5
O=C(c1ccc2c(c1)OCO2)N1CCCC(c2ccccc2)C1 (stereo not drawn)	0.1	17.4	87.4*	22.2	0.9	8.4
CCOC(=O)Cn1cc(C(=O)c2ccco2)c2ccccc21	0.2	-2.1	81.4*	8.3	0.2	84.5*
COc1ccc(OC)c(Nc2nc(N)nc(CSc3nnc(-c4ccncc4)o3)n2)c1	1	-3.9	1.0	4.1	0.5	46.3
Cc1sc2ncnc(SCC(=O)c3cccs3)c2c1C	0.8	-0.5	22.6	12.7	0.4	59.9*
Cc1c(N2C(=O)/C(=C3/C(=O)N(C)c4ccccc43)SC2=S)c(=O)n(-c2ccccc2)n1C	0.7	-1.0	29.1	7.7	0.6	35.2
COc1ccc(S(=O)(=O)N(CC(C)C)CC(C)C)c2cccnc12	0.6	0.4	43.7	29.1	0.1	91.7*
C/C(=C\c1ccccc1)C(=O)NC1CCSC1=O (stereo not drawn)	0.8	-2.2	21.1	5.6	1	-0.4
Cn1cc(S(=O)(=O)N2CCN(c3cccc(C(F)(F)F)c3)CC2)c(=O)n(C)c1=O	0.7	-9.3	26.9	3.5	1.5	-45.7
Cc1cc2oc(=O)cc(COC(=O)c3n[nH]c4ccccc34)c2cc1C	0.9	3.0	13.6	13.5	0.2	76.3*
Cc1cccc(N2CCN(C(=O)C3CCCCC3)CC2)c1C	0.9	12.9	6.7	34.2*	1.7	-70.8
O=C1CC(c2ccccc2)CN1S(=O)(=O)c1ccccc1 (stereo not drawn)	0	-6.4	98.8*	-8.8	2.5*	-151.5
CCn1c(=O)c(C2=NS(=O)(=O)c3ccccc3N2)c(O)c2ccccc21	1.2	nt	-19.3	nt	0.4	60.6*
